Inconclusive results are not listed. Activity calls are given as the source filed them. Unless noted, the call rests on the fitted dose curve; in most records, active means well fitted curve in the direction sought with a large enough effect in the repeat runs; inconclusive means weak or mixed curves; inactive means no such curve, though single readings can be large; an effect the other way counts as inactive or inconclusive.
Columns and labels:
[1] = qHTS assay to identify small molecule agonists of the estrogen receptor alpha (ER-alpha) signaling pathway in the presence of an antagonist - cell viability counter screen (AID 1259386);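 further: series mostly up to about 92 µM; cells exposed to compounds for 22 h at 37 °C before the viability read; nearly all actives have a fitted effect of over 30% in size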
Summary of the method: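 The test measures whether compounds kill ER-alpha reporter cells (VM7Luc4E2) under antagonist co-treatment (ICI-182,780, 10.0nM). Fluorescence from CellTiter-Fluor is read after a 22hr exposure.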

[2] = target: Progesterone receptor (Homo sapiens) (UniProt P06401); experiment: qHTS assay to identify small molecule agonists of the progesterone receptor (PR) signaling pathway (AID 1346784; calls by dose curve; further: nearly all actives have a fitted effect of over 30% in size)
Chain of Progesterone receptor (Homo sapiens) (P06401 whole entry, looked up): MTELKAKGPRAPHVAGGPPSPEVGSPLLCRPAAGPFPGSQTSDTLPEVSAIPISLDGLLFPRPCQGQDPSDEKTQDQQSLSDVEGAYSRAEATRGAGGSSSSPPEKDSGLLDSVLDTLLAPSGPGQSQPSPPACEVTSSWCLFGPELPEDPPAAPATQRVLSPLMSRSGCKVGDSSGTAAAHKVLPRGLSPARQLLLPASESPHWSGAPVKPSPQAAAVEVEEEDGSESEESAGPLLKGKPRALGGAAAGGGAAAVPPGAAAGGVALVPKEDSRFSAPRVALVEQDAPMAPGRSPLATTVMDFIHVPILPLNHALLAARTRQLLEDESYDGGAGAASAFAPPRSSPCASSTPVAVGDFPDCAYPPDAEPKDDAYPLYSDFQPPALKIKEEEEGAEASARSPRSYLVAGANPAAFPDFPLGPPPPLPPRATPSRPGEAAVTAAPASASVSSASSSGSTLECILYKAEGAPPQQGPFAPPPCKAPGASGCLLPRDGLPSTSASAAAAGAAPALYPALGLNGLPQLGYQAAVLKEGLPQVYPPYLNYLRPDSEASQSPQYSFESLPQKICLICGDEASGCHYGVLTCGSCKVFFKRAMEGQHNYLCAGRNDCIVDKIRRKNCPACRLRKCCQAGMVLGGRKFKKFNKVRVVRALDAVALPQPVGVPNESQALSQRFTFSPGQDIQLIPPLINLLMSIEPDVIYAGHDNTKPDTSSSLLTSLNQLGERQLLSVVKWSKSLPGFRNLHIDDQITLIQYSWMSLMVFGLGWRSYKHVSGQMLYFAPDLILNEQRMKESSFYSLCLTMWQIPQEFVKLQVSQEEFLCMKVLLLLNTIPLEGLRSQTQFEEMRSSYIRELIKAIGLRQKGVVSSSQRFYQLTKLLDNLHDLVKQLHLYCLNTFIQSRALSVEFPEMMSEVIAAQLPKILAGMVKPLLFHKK
Summary of the method: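 PR-UAS-bla HEK 293T cells carrying a UAS-driven beta-lactamase reporter were seeded in medium with 2% charcoal-stripped FBS, preincubated 6 hr at 37C, then exposed to compounds in DMSO for 16 hr; agonism was read by LiveBLAzer B/G FRET fluorescence.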

[3] = target: Progesterone receptor (Homo sapiens) (UniProt P06401); experiment: qHTS assay to identify small molecule antagonists of the progesterone receptor (PR) signaling pathway (AID 1346795; active means well fitted inhibition curve with a large enough effect in the signal ratio in the repeat runs, not every such curve was filed as active; the % refers to the signal ratio)
Summary of the method: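 PR-UAS-bla HEK293T cells carrying a UAS-driven beta-lactamase reporter were plated in medium with 2% charcoal-stripped FBS and rested 6 hr at 37C. Compounds were added with 1 nM R5020 (final) for 16 hr, then FRET substrate loaded 2 hr at room temperature.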

[4] = qHTS assay to identify small molecule antagonists of the progesterone receptor (PR) signaling pathway - cell viability counter screen (AID 1346798); further: series mostly up to about 92 µM; nearly all actives have a fitted effect of over 50% in size
Summary of the method: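 PR-UAS-bla HEK293T cells in medium with 2% charcoal-stripped FBS were treated with compounds plus R5020 for 16 hr at 37C. Cell viability was then read by CellTiter-Glo luminescence after 30 min at room temperature in the same wells.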

[5] = qHTS assay to identify small molecule agonists of the progesterone receptor (PR) signaling pathway - cell viability counter screen (AID 1346799; calls by dose curve; further: nearly all actives have a fitted effect of over 45% in size)
Summary of the method: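 PR-UAS-bla HEK293T cells, 3,000 per well in medium with 2% charcoal-stripped FBS, were preincubated 6 hr at 37C, then exposed to compounds for 16 hr; viability was read as CellTiter-Glo luminescence after 30 min at room temperature.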

[6] = qHTS assay to identify small molecule antagonists of the TGF-beta/Smad signaling pathway - cell viability counter screen (AID 1346824); further: nearly all actives have a fitted effect of over 50% in size
Summary of the method: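 Cytotoxicity counter-screen run in the same wells as the beta-lactamase Smad reporter read: CellTiter-Glo luminescence after 30 min at room temperature. HEK 293T SBE-bla cells had 5 hr compound exposure at 37 C with TGF-beta1 (0.25 ng/mL stock).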

[7] = qHTS assay to identify small molecule agonists of the TGF-beta/Smad signaling pathway - cell viability counter screen (AID 1346829); further: top concentration of the series differs between compounds; nearly all actives have a fitted effect of over 45% in size
Summary of the method: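 Tox21 qHTS format: SBE-bla HEK 293T cells treated with DMSO-dissolved compounds for 5 hr; CellTiter-Glo luminescence after 30 min at room temperature.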

[8] = qHTS assay to identify small molecule agonists of the TGF-beta/Smad signaling pathway (AID 1346859; active means well fitted activation curve with a large enough effect in the signal ratio in the repeat runs, not every such curve was filed as active; the % refers to the signal ratio; further: series mostly up to about 77 µM)
Summary of the method: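 HEK 293T cells stably carrying a beta-lactamase reporter driven by the Smad binding element were seeded overnight, exposed to DMSO-dissolved compounds for 5 hr at 37 C, 5% CO2, then loaded with FRET substrate for 2 hr at room temperature.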

[9] = target: Thyrotropin-releasing hormone receptor (Homo sapiens) (UniProt P34981); experiment: qHTS assay to identify small molecule antagonists of the thyrotropin-releasing hormone receptor (TRHR) signaling pathway (AID 1346877; active means well fitted inhibition curve with a large enough effect in the repeat runs, not every such curve was filed as active; further: series mostly up to about 51 µM)
Chain of Thyrotropin-releasing hormone receptor (Homo sapiens) (P34981 whole entry, looked up): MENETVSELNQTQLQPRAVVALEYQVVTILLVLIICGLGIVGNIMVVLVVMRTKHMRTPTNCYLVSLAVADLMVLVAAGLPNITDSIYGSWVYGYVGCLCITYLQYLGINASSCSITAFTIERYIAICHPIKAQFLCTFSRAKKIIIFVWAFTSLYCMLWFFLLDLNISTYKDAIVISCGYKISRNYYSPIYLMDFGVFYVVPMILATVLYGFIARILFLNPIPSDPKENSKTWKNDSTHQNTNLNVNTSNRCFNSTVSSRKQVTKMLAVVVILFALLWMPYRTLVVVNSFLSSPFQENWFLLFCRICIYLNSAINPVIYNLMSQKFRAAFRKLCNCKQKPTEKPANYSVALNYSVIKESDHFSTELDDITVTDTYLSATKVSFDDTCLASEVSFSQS
Summary of the method: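 Overnight-plated (18 h, 37 °C) HEK293 cells expressing TRHR were dye-loaded 2 h, treated with compound, then stimulated with TRH at 1 nM final. Fluorescence intensity was captured every second for 3 min.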

[10] = target: Thyrotropin-releasing hormone receptor (Homo sapiens) (UniProt P34981); experiment: qHTS assay to identify small molecule agonists of the thyrotropin-releasing hormone receptor (TRHR) signaling pathway (AID 1346891; calls by dose curve; further: series mostly up to about 58 µM)
Summary of the method: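 TRHR-expressing HEK293 cells were plated 18 h at 37 °C/5% CO2, loaded with calcium dye 2 h at 37 °C, then given compound in DMSO; fluorescence was read kinetically for 3 min at 1 s intervals.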

[11] = Human pregnane X receptor (PXR) small molecule agonists, qHTS cell viability counter screen (AID 1346977); further: nearly all actives have a fitted effect of over 50% in size
Summary of the method: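 PXR-Luc HepG2 cells in medium with 5% charcoal-stripped FBS were pre-incubated 5hr, then exposed to compounds for 24hr at 37C. Viability was read in the same wells by CellTiter-Fluor fluorescence, reagent added after 23hr with a 1hr incubation.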

[12] = Caspase-3/7 induction in HepG2 cells by small molecules, qHTS assay (AID 1346978); further: nearly all actives have a fitted effect of over 15% in size
Summary of the method: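 Caspase-3/7 induction was measured by Caspase-Glo 3/7 luminescence (30 min, room temperature) after a 17 hr compound exposure of wild-type HepG2 cells seeded at 2,000 per well and pre-incubated 5 hr.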

[13] = Caspase-3/7 induction in CHO-K1 cells by small molecules, qHTS cell viability counter screen (AID 1346979); further: nearly all actives have a fitted effect of over 35% in size
Summary of the method: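 Wild-type CHO-K1 cells were seeded at 1,500 per well, rested 5hr at 37 C, then exposed to compounds in DMSO. After 16hr, CellTiter-Fluor reagent was added and fluorescence read 1hr later as the viability measure.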

[14] = Caspase-3/7 induction in CHO-K1 cells by small molecules, qHTS assay (AID 1346980); further: nearly all actives have a fitted effect of over 15% in size
Summary of the method: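 Luminescent Caspase-Glo 3/7 read (30min, room temperature) quantified apoptosis induction. Cells were wild-type CHO-K1, treated with compound for 17hr at 37 C and 5% CO2.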

[15] = Caspase-3/7 induction in HepG2 cells by small molecules, qHTS cell viability counter screen (AID 1346981); further: series mostly up to about 92 µM; nearly all actives have a fitted effect of over 30% in size
Summary of the method: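 Treatment of HepG2 cells with DMSO-delivered compounds ran 16 hr at 37 C following a 5-hr pre-incubation of 2,000 cells/well. CellTiter-Fluor fluorescence, read after 1 hr, served as the viability measure in a qHTS format.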

[16] = target: Acetylcholinesterase (Homo sapiens) (UniProt P22303); experiment: Acetylcholinesterase (AChE) small molecule antagonists: colormetric cell-based qHTS assay (AID 1347395; calls by dose curve; further: nearly all actives have a fitted effect of over 30% in size)
Chain of Acetylcholinesterase (Homo sapiens) (P22303 whole entry, looked up): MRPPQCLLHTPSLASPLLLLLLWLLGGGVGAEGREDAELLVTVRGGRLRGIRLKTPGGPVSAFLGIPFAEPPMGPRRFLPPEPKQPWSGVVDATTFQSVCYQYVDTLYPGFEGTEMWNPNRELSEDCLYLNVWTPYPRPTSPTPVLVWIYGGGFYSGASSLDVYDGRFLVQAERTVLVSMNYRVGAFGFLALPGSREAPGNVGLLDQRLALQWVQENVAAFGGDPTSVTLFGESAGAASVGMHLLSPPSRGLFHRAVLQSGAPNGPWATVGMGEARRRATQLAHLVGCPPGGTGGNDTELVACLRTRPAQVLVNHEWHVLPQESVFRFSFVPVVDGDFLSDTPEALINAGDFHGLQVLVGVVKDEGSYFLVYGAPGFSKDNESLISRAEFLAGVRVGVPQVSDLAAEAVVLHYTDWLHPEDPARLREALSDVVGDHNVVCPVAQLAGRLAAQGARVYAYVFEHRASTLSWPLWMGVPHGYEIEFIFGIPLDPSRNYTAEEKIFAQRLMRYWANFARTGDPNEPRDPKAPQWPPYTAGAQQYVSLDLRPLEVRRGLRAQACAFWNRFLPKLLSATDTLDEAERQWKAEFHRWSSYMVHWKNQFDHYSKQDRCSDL
Summary of the method: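 SH-SY5Y cells, plated overnight at 37 C, were exposed to compounds for 30 min at 37 C and 5% CO2. Acetylthiocholine plus DTNB was then added, and thiocholine from endogenous AChE was quantified colorimetrically after 90 min at 37 C.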

[17] = target: Nuclear receptor subfamily 1 group I member 2 (Homo sapiens) (UniProt O75469); experiment: Human pregnane X receptor (PXR) small molecule agonists, qHTS assay (AID 1346982); further: nearly all actives have a fitted effect of over 35% in size; further: potency means the concentration at half of the fitted maximal effect
Chain of Nuclear receptor subfamily 1 group I member 2 (Homo sapiens) (O75469 whole entry, looked up): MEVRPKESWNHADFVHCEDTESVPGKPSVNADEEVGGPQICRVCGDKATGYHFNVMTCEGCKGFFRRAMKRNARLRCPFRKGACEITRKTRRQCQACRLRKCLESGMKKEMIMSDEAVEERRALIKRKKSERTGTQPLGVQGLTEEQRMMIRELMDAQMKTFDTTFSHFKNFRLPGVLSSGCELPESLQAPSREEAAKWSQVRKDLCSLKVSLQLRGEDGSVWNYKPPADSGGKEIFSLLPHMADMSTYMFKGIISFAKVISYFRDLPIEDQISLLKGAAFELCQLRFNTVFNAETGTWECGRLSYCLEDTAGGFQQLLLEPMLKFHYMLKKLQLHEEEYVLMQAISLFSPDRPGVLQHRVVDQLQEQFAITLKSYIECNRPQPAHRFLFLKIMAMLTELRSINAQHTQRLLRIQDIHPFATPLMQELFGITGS
Summary of the method: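 Stable HepG2 line reporting PXR-mediated CYP3A4 expression via luciferase. Treatment: 24 hr with compounds in DMSO at 37 C. Detection: ONE-Glo luminescence.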

[18] = target: Nuclear receptor subfamily 1 group I member 2 (Rattus norvegicus) (UniProt Q9R1A7); experiment: Rat pregnane X receptor (rPXR) activation by small molecules, qHTS assay (AID 1346983); conditions: rPXR luciferase reporter cells, One-Glo luminescence, 24 h; active compounds read high; further: nearly all actives have a fitted effect of over 20% in size
Chain of Nuclear receptor subfamily 1 group I member 2 (Rattus norvegicus) (Q9R1A7 whole entry, looked up): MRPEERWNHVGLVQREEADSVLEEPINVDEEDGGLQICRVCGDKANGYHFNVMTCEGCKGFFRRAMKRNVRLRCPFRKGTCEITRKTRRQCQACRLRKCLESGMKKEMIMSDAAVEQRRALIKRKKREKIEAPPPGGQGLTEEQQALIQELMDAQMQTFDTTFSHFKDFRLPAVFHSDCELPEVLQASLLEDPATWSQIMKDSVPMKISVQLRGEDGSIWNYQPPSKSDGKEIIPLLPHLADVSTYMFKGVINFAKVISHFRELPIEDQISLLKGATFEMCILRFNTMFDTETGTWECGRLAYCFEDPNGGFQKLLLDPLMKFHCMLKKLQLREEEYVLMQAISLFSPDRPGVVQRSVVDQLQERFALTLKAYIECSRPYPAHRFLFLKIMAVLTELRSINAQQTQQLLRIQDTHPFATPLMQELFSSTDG
Summary of the method: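 Luminescent readout (One-Glo luciferase, 30 min room temperature) followed 24 hr compound treatment at 37 C of rPXR cells plated 2,000 per well and preincubated 5hr; qHTS format with compounds delivered in DMSO.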

[19] = target: Nuclear receptor subfamily 1 group I member 2 (Homo sapiens) (UniProt O75469); experiment: CYP3A4 induction through human pregnane X receptor (PXR) by small molecules, qHTS assay (AID 1346984); further: nearly all actives have a fitted effect of over 40% in size; further: potency means the concentration at half of the fitted maximal effect
Summary of the method: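 After 24 h at 37C with compound, DPX-2 cells (HepG2, co-transfected PXR response element and CYP3A4 promoter-luciferase) got 3uM final P450-Glo Luciferin-IPA for 3 h; One-Glo luminescence followed.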

[20] = target: Nuclear receptor subfamily 1 group I member 2 (Homo sapiens) (UniProt O75469); experiment: Human pregnane X receptor (PXR) activation by small molecules, qHTS assay (AID 1346985); further: nearly all actives have a fitted effect of over 40% in size
Summary of the method: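 DPX-2 cells (HepG2 co-transfected with a PXR response element and a CYP3A4-promoter luciferase construct) were seeded at 2,000 per well, rested 5 hr at 37C, then exposed to DMSO-dissolved compounds for 24 hr. Activation was read as luciferase luminescence.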
On the % scale 0 is the no-effect control and ±100 the full control effect.

NNC(N)=O
inactive: Potency [1] | Potency [2] | Potency [3] | Potency [4] | Potency [5] | outcome [6] | Potency [7] | outcome [8] | Potency [9] | outcome [10] | Potency [11] | outcome [12] | Potency [13] | outcome [14] | Potency [15] | Potency [16]

CN(C)C1CCCCC1
inactive: Potency [1] | Potency [2] | Potency [3] | Potency [4] | Potency [5] | outcome [6] | Potency [7] | outcome [8] | Potency [9] | outcome [10] | Potency [11] | outcome [12] | Potency [13] | outcome [14] | Potency [17] | Potency [16]

S=C=S
inactive: Potency [1] | Potency [2] | Potency [3] | Potency [4] | Potency [5] | outcome [6] | Potency [7] | outcome [8] | Potency [9] | outcome [10] | Potency [11] | outcome [12] | Potency [13] | outcome [14] | Potency [15] | Potency [17] | max activation [18] 3.06% | Potency [19] | Potency [20] | Potency [16]

O=S1(=O)OCCO1
inactive: Potency [1] | Potency [2] | Potency [3] | Potency [4] | Potency [5] | outcome [6] | Potency [7] | outcome [8] | Potency [9] | outcome [10] | Potency [11] | outcome [12] | Potency [13] | outcome [14] | Potency [15] | Potency [17] | Potency [16]

CCC1(c2ccccc2)C(=O)N(COC)C(=O)N(COC)C1=O
active: Potency [19] 10 µM
inactive: Potency [1] | Potency [2] | Potency [3] | Potency [4] | Potency [5] | outcome [6] | Potency [7] | outcome [8] | Potency [9] | outcome [10] | Potency [11] | outcome [12] | Potency [13] | outcome [14] | Potency [15] | Potency [17] | max activation [18] 3% | Potency [16]

CCC(C)(C#N)N=NC(C)(C#N)CC (stereo not drawn)
inactive: Potency [1] | Potency [2] | Potency [3] | Potency [4] | Potency [5] | outcome [6] | Potency [7] | outcome [8] | Potency [9] | Potency [11] | outcome [12] | Potency [13] | Potency [15] | Potency [17] | Potency [16]

CC(=O)OCC1=C(C(=O)O)N2C(=O)[C@@H](N)[C@H]2SC1
inactive: activity change, negative = cytotoxicity [1] -2.84% [at 19 µM] | activation [2] 0.683% [at 19 µM] | activity change, negative = inhibition [3] 0.73% [at 18.9 µM] | activity change, negative = cytotoxicity [4] 2.66% [at 18.9 µM] | activity change, negative = cytotoxicity [5] 3.69% [at 19 µM] | viability change, negative = cytotoxic [6] -0.755% [at 15.8 µM] | activity change, negative = cytotoxicity [7] -0.572% [at 15.8 µM] | activation [8] -1.32% [at 15.8 µM] | activity change, negative = cytotoxicity [11] 0.727% [at 19 µM] | caspase activation [12] 0.281% [at 19 µM] | activity change, negative = cytotoxicity [13] 0.401% [at 19 µM] | caspase-3/7 activation [14] 0.439% [at 19 µM] | activation [17] -3.67% [at 19 µM] | max activation [18] 4.87% | Potency [19] | Potency [20] | activity, negative = inhibition [16] 1.78% [at 23.6 µM]

CCCC(C)(COC(N)=O)COC(N)=O
inactive: Potency [1] | Potency [2] | Potency [3] | Potency [4] | Potency [5] | outcome [6] | Potency [7] | outcome [8] | Potency [11] | outcome [12] | Potency [13] | outcome [14] | Potency [15] | max activation [18] -1.03% | Potency [19] | Potency [20] | Potency [16]
active: Potency [17] 51.5 µM

From PubChem BioAssay (Tox21)
